The results in this text go back to PubChem BioAssay (Tox21).

Molecules are shown by their SMILES. Inconclusive results are not listed. Values without a mark were called inactive. The source made the active and inactive calls. The call rests on the fitted dose curve; in most records, active means well fitted inhibition curve with a large enough effect in the repeat runs; inconclusive means weak or mixed curves; inactive means no such curve, though single readings can be large or run the other way.
On the % scale 0 is the no-effect control and ±100 the full control effect; potency means the concentration at half of the fitted maximal effect.

Cytochrome P450 2C19 (Homo sapiens), sequence (P33261 whole entry, looked up): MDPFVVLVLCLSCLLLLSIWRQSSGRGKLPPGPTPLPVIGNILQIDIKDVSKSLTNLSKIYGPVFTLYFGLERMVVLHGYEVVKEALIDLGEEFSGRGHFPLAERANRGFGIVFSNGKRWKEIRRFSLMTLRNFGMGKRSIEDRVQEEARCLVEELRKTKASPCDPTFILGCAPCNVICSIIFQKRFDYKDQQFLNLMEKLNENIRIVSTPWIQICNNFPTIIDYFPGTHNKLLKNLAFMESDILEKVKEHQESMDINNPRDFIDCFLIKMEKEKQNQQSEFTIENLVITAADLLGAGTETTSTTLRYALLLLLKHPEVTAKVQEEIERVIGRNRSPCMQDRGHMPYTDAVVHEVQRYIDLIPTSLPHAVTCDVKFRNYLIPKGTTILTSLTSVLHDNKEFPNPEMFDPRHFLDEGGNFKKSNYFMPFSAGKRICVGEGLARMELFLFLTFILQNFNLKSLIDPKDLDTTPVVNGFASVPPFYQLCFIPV

This assay addresses Cytochrome P450 2C19 (Homo sapiens) (UniProt P33261). The assay is described as follows: Cytochrome P450 Family 2 Subfamily C Member 19 (CYP2C19) small molecule antagonists: luciferase reporter qHTS assay (AID 1671197). Further: nearly all actives have a fitted effect of over 65% in size. The conditions noted are these: P450-Glo CYP2C19 enzyme, luciferin luminescence, 1 h; series mostly up to 52.9 µM; activity change, negative = inhibition: at the top concentration. The essentials:
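Compounds were tested on CYP2C19 activity via proluciferin conversion to luciferin. The 37C, 1 h reaction followed NADPH addition; detection reagent stopped it.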
Take `CC(NC(CCc1ccccc1)C(=O)O)C(=O)N1C(=O)N(C)CC1C(=O)O` (configuration not stated): the “activity change, negative = inhibition” value was 25.4%. Consider `CC(C)NC(=O)NC(C)C`, for which the “activity change, negative = inhibition” value is -4.16% [at 115 µM].

With `CCCN1CCCC[C@H]1C(=O)Nc1c(C)cccc1C`, the “activity change, negative = inhibition” value was -10.8%. Turning to `NS(=O)(=O)c1ccccc1Cl`, the “activity change, negative = inhibition” value was -11.1% [at 115 µM]. Take `O=C1NC(=O)[C@@]2(CCOc3ccc(F)cc32)N1`: the “activity change, negative = inhibition” value was -7.29%. On the same count and under the same terms, with `Nc1nc2c(ncn2COC(CO)CO)c(=O)[nH]1` the figure was 14%; with `CCOC(=O)[C@H](CCc1ccccc1)N[C@@H](C)C(=O)N1[C@H](C(=O)O)C[C@@H]2CCC[C@@H]21`, 19.9%. On to `CC(C)(C)c1ccc(O)c(O)c1`, for which the Potency entry is “inactive”. In the case of `COC(=O)c1ccc(C)cc1C1=NC(C)(C(C)C)C(=O)N1` (configuration not stated), the “activity change, negative = inhibition” value was -13.3% [at 115 µM]. Take `C=C[Si](OC(=C)C)(OC(=C)C)OC(=C)C`: the Potency was 39.9 µM (active). Take `CCC(=O)OC(C)c1ccccc1` (configuration not stated): the “activity change, negative = inhibition” value is 23.1% [at 115 µM].

On to `CC(C(=O)O)c1ccc(CC2CCCC2=O)cc1` (configuration not stated), for which the “activity change, negative = inhibition” value is 41.3%.
